Records with an inconclusive call do not appear. A number with no mark means an inactive call. Activity calls are given as the source filed them. The call rests on the fitted dose curve; in most records, active means well fitted curve in the direction sought with a large enough effect; inconclusive means small, poorly fitted or top-dose-only effect, or another doubt; inactive means no such curve, though single readings can be large; an effect the other way counts as inactive or inconclusive. Square brackets hold non-standard residues; d marks the D form. Peptide text beside a SMILES is read from it. 2Abz = Nc1ccccc1C(=O)O

The source of these data is PubChem BioAssay (NCATS).

Test [1] addresses Cellular tumor antigen p53 (Homo sapiens) (UniProt P04637). Briefly: Primary qHTS for small molecule compounds that upregulate eGFP-tagged delta133p53alpha (in N-terminal) cells. (AID 2060322). Further: nearly all actives have a fitted effect of over 75% in size. Further: potency means the concentration at half of the fitted maximal effect.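 On activation: cells pre-induced with doxycycline then dosed without doxycycline; series mostly up to about 56 µM; 0% = DMSO vehicle and 100% = reference activator.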 The settings on record: NCI-H358 eGFP-delta133p53alpha fluorescence, 24 h; activation: stronger effect = higher value. In short, it runs like this: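 NCI-H358 cells pre-induced 24 h with 10 ng/ml doxycycline for eGFP-delta133p53alpha, plated dox-free and exposed 24 h at 37C to titrated compounds. Fixed, Hoechst-stained; gated GFP peak intensity by laser scanning cytometry, normalized to DMSO (0%) and 57.5 uM 5-azacytidine (100%).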
Background: Quantitative high-throughput screening tests each substance at several concentrations.

Test [2] concerns the target Aldehyde dehydrogenase, mitochondrial (Homo sapiens) (UniProt P05091). Put plainly: qHTS for Inhibitors of the Aldehyde Dehydrogenase Family (ALDH2) Primary screen (AID 2061308).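 Further: plate controls were vehicle for no effect and reference inhibitor for full effect; nearly all actives have a fitted effect of over 55% in size.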
Test [3] addresses Retinaldehyde dehydrogenase 3 (Homo sapiens) (UniProt P47895). Briefly: qHTS for Inhibitors of the Aldehyde Dehydrogenase Family (ALDH1A3) Primary screen (AID 2061315).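 Further: plate controls were DMSO vehicle for no effect and reference inhibitor for full effect.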

Chain of Cellular tumor antigen p53 (Homo sapiens) (P04637 whole entry, looked up): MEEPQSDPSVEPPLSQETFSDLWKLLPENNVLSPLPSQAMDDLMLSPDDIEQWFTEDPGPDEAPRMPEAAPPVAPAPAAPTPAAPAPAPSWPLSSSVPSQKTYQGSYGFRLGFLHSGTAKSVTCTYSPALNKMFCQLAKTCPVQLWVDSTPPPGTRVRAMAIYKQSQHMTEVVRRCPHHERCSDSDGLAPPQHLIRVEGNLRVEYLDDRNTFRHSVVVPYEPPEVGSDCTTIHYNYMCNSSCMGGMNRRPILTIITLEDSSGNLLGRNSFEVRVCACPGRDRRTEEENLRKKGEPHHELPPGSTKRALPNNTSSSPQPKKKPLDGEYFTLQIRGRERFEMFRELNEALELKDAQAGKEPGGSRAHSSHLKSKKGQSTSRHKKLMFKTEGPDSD

With `CC1(CCOC2OC(CO)C(O)C(O)C2O)CCC23OC2(C1)C(O)CC1C(C)(C(=O)O)CCCC13C` (configuration not stated), the activation in test [1] was -13.7%. Also, the Potency result in test [2] and in test [3] was “inactive” throughout.
Consider `CCC(C)/C=C(C)/C=C/c1cc2c(cn1)C(=O)C(C)(OC(C)=O)C(O)=C2Cl` (configuration not stated), for which, in test [1], the activation was -6.11%. Moreover, the Potency entry in test [2] and in test [3] was “inactive” throughout.
With `O=C(NOC[C@H](O)CO)c1ccc(F)c(F)c1Nc1ccc(I)cc1F`, the activation in test [1] is 8.59%. The Potency result in test [2] and in test [3] was “inactive” throughout.
Turning to `COC(=O)C1C(O)CCC2CN3CCc4c([nH]c5ccccc45)C3CC21` (configuration not stated), the activation in test [1] is 23.2%. Further, the Potency result in test [2] and in test [3] was “inactive” each time.
In the case of `CC(C)n1cnc2c(-c3cnc(N)nc3)nc(N3CCOCC3)nc21`, in test [1], the activation is 15.7%. The Potency result in test [2] and in test [3] was “inactive” each time.
Turning to `CNc1nc(Nc2cn(C(C)(C)C#N)nc2C)ncc1C(F)(F)F`, the activation in test [1] was -23.2%. The Potency entry in test [2] and in test [3] was “inactive” each time.
On to `CCNC(=O)NCCCOc1cccc(CN2CCCCC2)c1`, for which the activation in test [1] was 15%. Also, the Potency entry in test [2] and in test [3] was “inactive” each time.
Consider `O=C(O)CC1(O)C(=O)Nc2ccccc21` (configuration not stated), for which, in test [1], the activation was 1.79%. Further, the Potency entry in test [2] and in test [3] was “inactive” each time.
Turning to `CN(C)C/C=C/C(=O)Nc1cc2c(Nc3ccc(F)c(Cl)c3)ncnc2cc1OC1CCOC1` (configuration not stated), the Potency in test [1] was 7.57 µM (active). In addition, the Potency result in test [2] and in test [3] was “inactive” throughout.
`CC1=CC[C@@]2(C)CC[C@@](O)(C(C)C)[C@@H]2[C@@H](O)C1`: the activation in test [1] was 11.5%. The Potency result in test [2] and in test [3] was “inactive” in each case.
Regarding `CC1=CC(=O)C2C(C)(C)CCC[C@]2(C)[C@H]1CO` (some centres not stated), the activation in test [1] was -3.82%. Further, the Potency entry in test [2] and in test [3] was “inactive” throughout.
Turning to `CC(=O)N[C@H](Cc1ccc(O)cc1)C(=O)N[C@H](CCCN=C(N)N)C(=O)N[C@H](Cc1ccccc1)C(N)=O` (Ac-[dY]-[dR]-[dF]-NH2), the activation in test [1] was -15.7%. In addition, the Potency result in test [2] and in test [3] was “inactive” throughout.
With `C[C@@H]1O[C@@H](O[C@H]2[C@H](O)[C@@H](O)[C@H](OC[C@H]3O[C@@H](OC(=O)[C@]45CCC(C)(C)C[C@H]4C4=CCC6[C@@]7(C)C[C@H](O)[C@H](O[C@@H]8O[C@H](CO)[C@@H](O)[C@H](O)[C@H]8O)[C@@](C)(C(=O)O)C7CC[C@@]6(C)[C@]4(C)CC5)[C@H](O[C@@H]4O[C@H](CO)[C@@H](O)[C@H](O)[C@H]4O)[C@@H](O)[C@@H]3O)O[C@@H]2CO)[C@H](O)[C@H](O)[C@H]1O` (some centres not stated), the activation in test [1] is 18.8%. Besides, the results for the activity change, negative = inhibition in test [2] and in test [3] were 8.16% [at 11.2 µM] and -4.1% [at 11.2 µM], respectively.
As for `CCCC1=CC2=C(CO1)C(=O)C(C)(O)C(OC(=O)c1c(C)cc(OC)cc1O)C2` (configuration not stated), in test [1], the activation is -1.53%. Also, the Potency result in test [2] and in test [3] was “inactive” in each case.
For the compound `C[C@@H]1CC[C@]2(C(=O)O)CC[C@]3(C)C(=CCC4[C@@]5(C)CC[C@H](O)C(C)(C)C5C(O)C[C@]43C)[C@@H]2[C@]1(C)O` (some centres not stated), the activation in test [1] was 0.893%. The Potency result in test [2] and in test [3] was “inactive” each time.
In the case of `CCC(C)C1NC(=O)C2CCCN2C(=O)C(C(C)C)NC(=O)c2ccccc2NC(=O)C(Cc2ccc(O)cc2)NC(=O)C(C)NC(=O)C(C(C)O)NC1=O` (configuration not stated) (cyclo([2Abz]VPITAY); configuration not given here), in test [1], the activation is 0.763%. For the same compound, the Potency entry in test [2] and in test [3] was “inactive” throughout.
Consider `CC(C)C[C@H](CC(=O)NO)C(=O)N[C@H](C(=O)N[C@@H](C)C(=O)NCCN)C(C)(C)C`, for which the activation in test [1] is 3.67%. Besides, the activity change, negative = inhibition in test [2] is 1.06% [at 11.2 µM]; in test [3], -12.1% [at 11.2 µM].
Turning to `CC1(C(=O)O)CCCC2(C)C3CCC4CC3(CCC12)CC4=O` (configuration not stated), in test [1], the activation was 16.1%. Besides, the Potency result in test [2] and in test [3] was “inactive” in each case.
As to `Cc1onc(C(=O)N2CCN(C(c3ccc(Cl)cc3)c3ccc(Cl)cc3)CC2)c1[N+](=O)[O-]`, the activation in test [1] is 10.7%. Further, the Potency entry in test [2] and in test [3] was “inactive” in each case.
On to `C[C@]1(O)CC[C@@H]2C(C(=O)O)=CO[C@@H](O[C@@H]3O[C@H](COC(=O)/C=C/c4ccc(O)c(O)c4)[C@@H](O)[C@H](O)[C@H]3O)[C@@H]21`, for which the activation in test [1] is 0%. Also, the Potency entry in test [2] and in test [3] was “inactive” throughout.
For `O=C(N[C@@H]1CCCc2c1cnn2-c1ccc(F)cc1F)c1ccccn1`, the activation in test [1] is 12.3%. Moreover, the Potency result in test [2] and in test [3] was “inactive” throughout.
As to `CCC(C)C(=O)OC12C(OC(C)=O)C(C)C3(O)C(C=C(CO)CC4(O)C(=O)C(C)=CC43)C1C2(C)C` (configuration not stated), in test [1], the activation was -19.1%. Moreover, the Potency entry in test [2] and in test [3] was “inactive” in each case.
Regarding `CCC/C=C1\OC(=O)C2=C1CCC(O)C2O` (configuration not stated), the activation in test [1] was 12.2%. Also, the Potency entry in test [2] and in test [3] was “inactive” each time.
Take `COc1cc(CO)cc(OC)c1O[C@@H]1O[C@H](CO)[C@@H](O)[C@H](O)[C@H]1O`: in test [1], the activation was -2.68%. For the same compound, the Potency result in test [2] and in test [3] was “inactive” in each case.
